The values below come from PubChem BioAssay (Tox21).

Results filed as inconclusive are left out. Values without a mark were called inactive. Active and inactive are the calls of the source. The call rests on the fitted dose curve; in most records, active means well fitted activation curve with a large enough effect in the signal ratio in the repeat runs (not every such curve was filed as active); inconclusive means weak or mixed curves; inactive means flat fitted curve, though single readings scatter; the % refers to the signal ratio.
On the % scale 0 is the no-effect control and ±100 the full control effect.

The test can be described thus: qHTS assay to identify small molecule agonists of the TGF-beta/Smad signaling pathway (AID 1346859). The conditions noted are these: SBE-bla HEK293T, TGF-beta/Smad beta-lactamase reporter, 5 h; series mostly up to 76.8 µM; activation: at the top concentration. An excerpt: U.S. Tox21 Program National Center for Advancing Translational Sciences [NCATS] NIH Chemical Genomics Center [NCGC] U.S. Environmental Protection Agency [EPA] National Institutes of Environmental Health Sciences [NIEHS] National Toxicology Program [NTP] U.S. Food and Drug Administration [FDA] Tox21 Assay Overview: Transforming growth factor beta (TGF-beta) superfamily consists of a large number of structurally related dimeric proteins that act as hormones or local mediators in regulating a wide range of biological functions. This superfamily includes TGF-betas themselves, the bone morphogenetic proteins (BMPs) and the activins. These ligands induce oligomerization of serine/threonine receptor kinases and phosphorylate the cytoplasmic signaling molecules of Smad protein family. CellSensor SBE-bla HEK 293T cell line (Life Technologies, Carlsbad, CA), responsive to TGF-beta was used to screen Tox21 10K compound library for identification of agonists/antagonists of the Smad signaling pathway. This cell line contains a beta-lactamase reporter gene under control of the Smad binding element (SBE) stably integrated into HEK 293T cells.
Tox21 Assay Protocol Summary: SBE-bla HEK 293T cells were dispensed at 4,000/well in 6 uL of assay medium into black wall/clear-bottom 1536-well plates using a Multidrop Combi (ThermoFisher Scientific, Waltham, MA) dispenser. After the assay plates were incubated at 37 C and 5% CO2 for an overnight, 23 nL of compounds dissolved in DMSO, positive controls or DMSO only was transferred to the assay plate by a Pintool station (Kalypsys, San Diego, CA). The assay plates were incubated at 37 C and 5% CO2 for 5 hr. One uL of LiveBLAzer B/G FRET substrate (Life Technologies) was added using a Flying Reagent Dispenser (Aurora Discovery, San Diego, CA) and the plates were incubated at room temperature for 2 hr. Fluorescence intensity (405 nm excitation, 460 nm and 530 nm emissions) was measured using an Envision plate reader (PerkinElmer, Shelton, CT).
Background: Quantitative high-throughput screening tests each substance at several concentrations.
`c1cncc([C@@H]2CCCCN2)c1`: the “activation” value is -0.404%.
Same read-out and setting: with `CCOC(=O)C(Cl)Cc1cc(-n2nc(C)n(C(F)F)c2=O)c(F)cc1Cl` (stereo not given) the figure was -6.7%; with `O=C(Cl)OCc1ccccc1`, 2.8%.
Same read-out and setting: with `COc1ccc2c(C(=O)c3ccc(Cl)cc3)c(C)n(CC(=O)O)c2c1` the figure was -0.216% [at 35.3 µM]; with `O=C/C=C/c1ccco1`, 2.8%.
The same measure, in the same setting: with `O=C(Cl)CCl` the figure was 2.25%; with `CCOP(=S)(OCC)Oc1ccc(Cl)cc1Cl`, -1.16%; with `CC(Cl)(Cl)Cl`, 1.98%.
As for `CC[C@H](N)c1ccccc1`, the “activation” value was 0.0101%.
Still for that read-out and setting: with `CC[C@@H](CO)NC(=O)[C@@H]1C=C2c3cccc4[nH]cc(c34)C[C@H]2N(C)C1` the figure was 1.89% [at 35.3 µM]; with `N#CN`, 0.524% [at 200 µM].
For the compound `CCOC(=O)CC(SP(=S)(OC)OC)C(=O)OCC` (stereo not given), the compound was called inactive.
On to `O=c1[nH]c2ccccc2n1C1CCNCC1`, for which the “activation” value was -1.71% [at 35.3 µM].
Still for that read-out and setting: with `O=c1[nH]c2ccccc2o1` the figure was 2.83%; with `CCC(=O)OC1(c2ccccc2)CCN(C)CC1`, -2.35%.
The same measure, in the same setting: with `CC(C)(N)Cc1ccc(Cl)cc1` the figure was 0.716% [at 35.3 µM].
Turning to `C=C(Cl)CCl`, the “activation” value was -0.6%.
Still for that read-out and setting: with `CCN[C@@H](C)Cc1cccc(C(F)(F)F)c1` the figure was -0.109% [at 35.3 µM].
On the same count and under the same terms, with `CCCOc1nn(C(=O)NS(=O)(=O)c2ccccc2C(=O)OC)c(=O)n1C` the figure was 0.991%; with `CCOC1Oc2ccc(OS(C)(=O)=O)cc2C1(C)C` (stereo not given), 2.93%.
In the case of `CCCCS(=O)(=O)Cl`, the “activation” value was 1.31%.
On the same count and under the same terms, with `Cc1ccc2c(c1)C1CN(C)CCC1N2` (stereo not given) the figure was 3.74% [at 15.8 µM]; with `COc1ccccc1OC`, -0.371%; with `Cc1cc(OC(=O)N(C)C)nn1C(=O)N(C)C`, 1.54%.
Still for that read-out and setting: with `CCCN1CCC[C@@H]2Cc3nc(N)ncc3C[C@H]21` the figure was 1.29% [at 35.3 µM].
With `CC(C)(C)c1cc(O)ccc1O`, the compound was classed as inactive.
`CON(C)C(=O)Nc1ccc(Br)c(Cl)c1`: the “activation” value is -4.1%.
The same measure, in the same setting: with `O=c1[nH]oc2c1CCNC2` the figure was 3.41% [at 35.3 µM]; with `O=C(Cl)C(Cl)Cl`, -0.368%; with `C#CCOC(=O)/C=C(C)/C=C/CC(C)CCCC(C)C` (stereo not given), 4.2%.
For the compound `C[C@H](N)C(=O)c1ccccc1`, the “activation” value is -3.13%.
Take `CNC(=O)Oc1cc(C)c(N(C)C)c(C)c1`: the “activation” value was -2.16%.
Consider `CCSC(=O)Cl`, for which the “activation” value is -4.5%.
Still for that read-out and setting: with `N[C@@H](Cc1ccc(Oc2cc(I)c(O)c(I)c2)c(I)c1)C(=O)O` the figure was -0.559% [at 35.3 µM]; with `C=C(Cl)CSC(=S)N(CC)CC`, 0%; with `CCC1(c2cccc(O)c2)CCCCN(C)C1` (stereo not given), -1.22% [at 35.3 µM].
Still for that read-out and setting: with `O=[N+]([O-])CCO` the figure was -0.264%; with `CCC(C(N)=O)N1CCCC1=O` (stereo not given), -4.17% [at 35.3 µM].
Still for that read-out and setting: with `CCOC(=O)CCl` the figure was -6.39%.
For the compound `C[C@]12C=CC(=O)C=C1CC[C@@H]1[C@@H]2CC[C@@]2(C)[C@H]1CC[C@]2(C)O`, the “activation” value was -5.74% [at 35.3 µM].
